Test results taken from PubChem BioAssay AID434926 (Sanford-Burnham Center for Chemical Genomics, 2010).
This is one part of the list. Values without a mark were called inactive.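 The calls were made as follows: active = at least twofold enzyme activation in any of six single-dose repeats, which the averaged readout prints as negative percent; inactive = the rest.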

Target: Intestinal-type alkaline phosphatase (Homo sapiens) (UniProt P09923)
Experiment: human IAP activators, confirmation, biochemical, luminescence, single concentration, uHTS hits (AID 434926)
Conditions: purified IAP, CDP-Star luminescence, 30 min; at 8.3 µM; active compounds read low

Intestinal-type alkaline phosphatase (Homo sapiens), sequence (P09923 whole entry, looked up): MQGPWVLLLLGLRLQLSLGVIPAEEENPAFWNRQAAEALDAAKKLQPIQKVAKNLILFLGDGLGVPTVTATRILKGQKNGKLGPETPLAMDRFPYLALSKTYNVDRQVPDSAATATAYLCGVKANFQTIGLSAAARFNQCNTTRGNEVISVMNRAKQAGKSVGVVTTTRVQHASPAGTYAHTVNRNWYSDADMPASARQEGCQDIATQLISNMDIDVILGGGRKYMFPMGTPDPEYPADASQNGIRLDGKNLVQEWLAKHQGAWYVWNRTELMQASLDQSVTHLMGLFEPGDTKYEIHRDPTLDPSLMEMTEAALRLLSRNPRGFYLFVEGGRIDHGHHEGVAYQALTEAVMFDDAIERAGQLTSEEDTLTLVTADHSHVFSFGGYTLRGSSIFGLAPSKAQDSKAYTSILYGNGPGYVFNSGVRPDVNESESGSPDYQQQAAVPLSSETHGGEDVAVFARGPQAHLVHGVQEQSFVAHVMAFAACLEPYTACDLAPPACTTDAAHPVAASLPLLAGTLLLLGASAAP

Row | SMILES | activation (%Activity, negative = activation) [%]
1 | CN(c1ccccc1)c1ccc([N+](=O)[O-])c2nonc12 | -1.35
2 | COc1ccccc1N=Nc1c(O)[nH]c(=S)[nH]c1=O | 4.66
